# Compounds without any hit were thinned out: in the full panel of roughly 79,000, 15% have a hit. A number with no mark means an inactive call. Activity calls are given as the source filed them. Cut-off read from the data, not from the text of the source: active = growth inhibition above about 70%; inactive = the rest.
# Tests used:
# [1] = NCI Yeast Anticancer Drug Screen. Data for the wt1 strain (AID 149);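 note: 0% = growth of vehicle-treated wt1 cultures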; conditions: S. cerevisiae wt1 strain (SPY 50644) growth inhibition, hits give high values
# Procedure, shortened: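 Readout: yeast growth inhibition, normalised to vehicle controls, in the wt1 strain exposed to test compounds.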
# [2] = NCI Yeast Anticancer Drug Screen. Data for the rad50EPP+ strain (AID 151);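 note: 0% = growth of vehicle-treated control cultures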; conditions: S. cerevisiae rad50 mutant strain, hits give high values
# Procedure, shortened: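 Yeast strain carrying rad50 alteration (rad50EPP+) exposed to compounds; growth inhibition measured relative to vehicle-treated controls.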
# [3] = NCI Yeast Anticancer Drug Screen. Data for the mgt1 strain (AID 153); conditions: S. cerevisiae mgt1 mutant growth inhibition, hits give high values
# Procedure, shortened: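 Yeast mgt1 strain (DNA repair/cell-cycle alteration panel) exposed to compounds; growth inhibition measured relative to vehicle-treated controls.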
# [4] = NCI Yeast Anticancer Drug Screen. Data for the rad50 strain (AID 155);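 note: 0% = growth of vehicle-only cultures of the same strain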; conditions: S. cerevisiae rad50 strain growth inhibition, hits give high values
# Procedure, shortened: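 Compounds were tested on a yeast strain with an engineered DNA damage repair alteration; the reported value is growth inhibition normalised to vehicle treatment.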
# [5] = NCI Yeast Anticancer Drug Screen. Data for the mec2-1 strain (AID 157); conditions: S. cerevisiae mec2-1 strain, hits give high values
# Procedure, shortened: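 mec2-1 yeast strain, carrying an alteration in DNA damage repair or cell cycle control, was exposed to compounds; growth inhibition was measured relative to vehicle-treated controls.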
# [6] = NCI Yeast Anticancer Drug Screen. Data for the sgs1 mgt1 strain (AID 161);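 note: 0% = growth of cultures given vehicle only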; conditions: S. cerevisiae sgs1 mgt1 strain, hits give high values
# Procedure, shortened: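 Percent growth inhibition was derived by comparing compound-exposed mutant yeast with vehicle-exposed cultures. The strain carries alterations in DNA damage repair.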
# [7] = NCI Yeast Anticancer Drug Screen. Data for the CLN2oe strain (AID 163);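 note: 0% = growth of vehicle-only control cultures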; conditions: S. cerevisiae CLN2oe strain, hits give high values
# Procedure, shortened: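 Yeast cells carrying a defined cell-cycle control alteration were exposed to test compounds. Growth inhibition was scored against vehicle-treated control cultures.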
# [8] = NCI Yeast Anticancer Drug Screen. Data for the cln2 rad14 strain (AID 165);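 note: 0% = growth equal to vehicle treated cultures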; conditions: S. cerevisiae cln2 rad14 strain, hits give high values
# Procedure, shortened: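 Yeast carrying cln2 and rad14 alterations (cell cycle control and DNA damage repair) were exposed to compounds. Growth inhibition was measured against vehicle-treated controls.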
# [9] = NCI Yeast Anticancer Drug Screen. Data for the bub3 strain (AID 167); conditions: S. cerevisiae bub3 mutant strain, hits give high values
# Procedure, shortened: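 Growth of a checkpoint-deficient yeast mutant is measured after compound exposure. Values represent inhibition relative to vehicle.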
# [10] = NCI Yeast Anticancer Drug Screen. Data for the wt2 strain (AID 169);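 note: 0% = growth of vehicle-treated yeast cultures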; conditions: S. cerevisiae wt2 strain growth inhibition, hits give high values
# Procedure, shortened: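 Yeast cells were exposed to test compounds, and growth inhibition was measured relative to vehicle-treated controls.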
# [11] = NCI Yeast Anticancer Drug Screen. Data for the mlh1 strain (AID 171);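 note: 0% = growth of vehicle-treated control cultures of the same strain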; conditions: S. cerevisiae mlh1 strain growth inhibition, hits give high values
# Procedure, shortened: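 Yeast carrying a defined genetic alteration in DNA damage repair or cell cycle control were exposed to test compounds. Growth inhibition was measured relative to vehicle-treated controls.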
# [12] = NCI Yeast Anticancer Drug Screen. Data for the sgs1 strain (AID 173);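 note: 0% = growth of vehicle-only control cultures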; conditions: S. cerevisiae sgs1 mutant, hits give high values
# Procedure, shortened: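 Yeast mutant strains carrying defined defects in DNA damage repair or cell cycle control were exposed to test compounds. Growth inhibition was scored against vehicle-treated controls.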
# [13] = NCI Yeast Anticancer Drug Screen. Data for the mlh1 rad18 strain (AID 175); conditions: S. cerevisiae mlh1 rad18 strain growth inhibition, hits give high values
# Procedure, shortened: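 Growth inhibition of the yeast strain was measured after compound exposure and expressed relative to vehicle-treated controls. The strain carries defined defects in DNA damage repair.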
# [14] = NCI Yeast Anticancer Drug Screen. Data for the rad18 strain (AID 177); conditions: S. cerevisiae rad18 mutant growth inhibition, hits give high values
# Procedure, shortened: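 Yeast carrying a defined DNA damage repair alteration were exposed to compounds. Growth inhibition was expressed relative to vehicle-treated controls.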
# [15] = at 5.0 µM (retest, dose inferred, filed as 0.5)
# [16] = at 50.0 µM (retest, dose inferred, filed as 5.0)
smiles,measurement,setting,value
O=c1[nH]c(=O)n(CCCO)cc1F,growth inhibition,[1]; at 1.2 µM,-32%
same,growth inhibition,[1]; at 3.7 µM,0%
same,growth inhibition,[1]; at 11.0 µM,-9%
same,growth inhibition,[1]; at 33.0 µM,4%
same,growth inhibition,[1]; at 100.0 µM,-4%
same,growth inhibition,[2]; at 1.2 µM,-14%
same,growth inhibition,[2]; at 3.7 µM,-7%
same,growth inhibition,[2]; at 11.0 µM,-9%
same,growth inhibition,[2]; at 33.0 µM,-10%
same,growth inhibition,[2]; at 100.0 µM,-2%
same,growth inhibition,[3]; at 1.2 µM,-13%
same,growth inhibition,[3]; at 3.7 µM,-31%
same,growth inhibition,[3]; at 11.0 µM,-24%
same,growth inhibition,[3]; at 33.0 µM,-33%
same,growth inhibition,[3]; at 100.0 µM,-18%
same,growth inhibition,[4]; at 1.2 µM,-21%
same,growth inhibition,[4]; at 3.7 µM,-11%
same,growth inhibition,[4]; [15],42%
same,growth inhibition,[4]; at 11.0 µM,-10%
same,growth inhibition,[4]; at 33.0 µM,-12%
same,growth inhibition,[4]; [16],44%
same,growth inhibition,[4]; at 50.0 µM,34.4%
same,growth inhibition,[4]; at 100.0 µM,-13%
same,growth inhibition,[5]; at 1.2 µM,-36%
same,growth inhibition,[5]; at 3.7 µM,-27%
same,growth inhibition,[5]; [15],24%
same,growth inhibition,[5]; at 11.0 µM,-41%
same,growth inhibition,[5]; at 33.0 µM,-33%
same,growth inhibition,[5]; [16],20%
same,growth inhibition,[5]; at 50.0 µM,-38.6%
same,growth inhibition,[5]; at 100.0 µM,-23%
same,growth inhibition,[6]; [15],58%
same,growth inhibition,[6]; [16],76% (active)
same,growth inhibition,[6]; at 50.0 µM,-33.4%
same,growth inhibition,[7]; at 1.2 µM,3%
same,growth inhibition,[7]; at 3.7 µM,8%
same,growth inhibition,[7]; at 11.0 µM,9%
same,growth inhibition,[7]; at 33.0 µM,3%
same,growth inhibition,[7]; at 100.0 µM,7%
same,growth inhibition,[8]; [15],13%
same,growth inhibition,[8]; [16],26%
same,growth inhibition,[8]; at 50.0 µM,-8.55%
same,growth inhibition,[9]; at 1.2 µM,-14%
same,growth inhibition,[9]; at 3.7 µM,-22%
same,growth inhibition,[9]; [15],20%
same,growth inhibition,[9]; at 11.0 µM,-22%
same,growth inhibition,[9]; at 33.0 µM,-37%
same,growth inhibition,[9]; [16],15%
same,growth inhibition,[9]; at 50.0 µM,-26.6%
same,growth inhibition,[9]; at 100.0 µM,-21%
same,growth inhibition,[10]; at 1.2 µM,3%
same,growth inhibition,[10]; at 3.7 µM,-6%
same,growth inhibition,[10]; at 11.0 µM,-14%
same,growth inhibition,[10]; at 33.0 µM,-22%
same,growth inhibition,[10]; at 100.0 µM,-18%
same,growth inhibition,[11]; at 1.2 µM,-30%
same,growth inhibition,[11]; at 3.7 µM,-15%
same,growth inhibition,[11]; at 11.0 µM,-19%
same,growth inhibition,[11]; at 33.0 µM,-15%
same,growth inhibition,[11]; at 100.0 µM,-19%
same,growth inhibition,[12]; at 1.2 µM,-27%
same,growth inhibition,[12]; at 3.7 µM,-16%
same,growth inhibition,[12]; at 11.0 µM,-24%
same,growth inhibition,[12]; at 33.0 µM,-3%
same,growth inhibition,[12]; at 100.0 µM,-11%
same,growth inhibition,[13]; [15],47%
same,growth inhibition,[13]; [16],45%
same,growth inhibition,[13]; at 50.0 µM,-41.3%
same,growth inhibition,[14]; at 1.2 µM,-18%
same,growth inhibition,[14]; at 3.7 µM,-6%
same,growth inhibition,[14]; at 11.0 µM,-4%
same,growth inhibition,[14]; at 33.0 µM,13%
same,growth inhibition,[14]; at 100.0 µM,42%

# Reference: PubChem BioAssay (NCI)
